Calls of active or inactive are those of the source. Unless noted, no rule for the calls is given here.
Tests used:
[1] = system: Wnt5a (protein binding on small-molecule microarray); experiment: small molecules binding Wnt5a protein – biophysical, small-molecule microarray, 635/667 nm fluorescence, primary screen (AID 1142); conditions: 635 nm fluorescence, higher = more signal;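 also: fluorescence read at 667 nm with signal to noise per printed feature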
[2] = ATP-based viability of Huh7 replicon cells – cell-based, CellTiter-Glo luminescence, basal, 48 h, cytotoxicity control for HCV replication inhibitor project, primary screen (AID 1143); conditions: higher = more signal, called active from +8 up or from −8 down;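 also: Huh7 hepatoma cells carrying a hepatitis C replication reporter with no stimulus; test concentration not given here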
[3] = Pseudomonas biofilm growth suppression – PAO1 strain, BacTiter-Glo luminescence, LB-PBS, primary screen (AID 1144); conditions: P. aeruginosa PAO1 biofilm, 12 h, higher = more signal
[4] = basal CRE-LacZ reporter activity in PC12 – cell-based, unstimulated, primary screen (AID 1145); conditions: no forskolin, luminescence, 4.5 h, higher = more signal, called active from +8 up or from −8 down
[5] = forskolin-driven CRE-LacZ activity in PC12 – cell-based, CRE-LacZ reporter, forskolin-stimulated, primary screen (AID 1146); conditions: luminescence, 4.5 h, higher = more signal, called active from +8 up or from −8 down;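 also: PC12 cells with 6xCRE LacZ reporter stimulated by forskolin 10 µM; beta-galactosidase reporter signal reflecting CREB driven transcription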
[6] = target: Streptavidin (Streptomyces avidinii) (UniProt P22629); experiment: compounds binding control protein streptavidin – biophysical, small-molecule microarray, 635/667 nm fluorescence, artefact control for SMM compound annotation, primary screen (AID 1147); conditions: higher = more signal;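 also: signal reflects streptavidin binding to arrayed compounds as a control protein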
Chain of Streptavidin (Streptomyces avidinii) (P22629 whole entry, looked up): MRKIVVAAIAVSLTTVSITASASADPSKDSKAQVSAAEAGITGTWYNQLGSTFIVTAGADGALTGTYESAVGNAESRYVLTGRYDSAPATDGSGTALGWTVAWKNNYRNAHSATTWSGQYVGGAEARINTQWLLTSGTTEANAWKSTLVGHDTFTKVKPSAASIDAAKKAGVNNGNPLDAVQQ

[7] = probe aInhba binding on compound microarray – biochemical, small-molecule microarray, 635/667 nm fluorescence, primary screen (AID 1148); conditions: higher = more signal;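 also: score merges 667nm spot fluorescence with signal-to-noise for antibody binding to printed compounds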
[8] = target: Torsin-1A (Homo sapiens) (UniProt O14656); experiment: TOR1A wild-type binding on microarray – cell lysate, small-molecule microarray, lysate, 635/667 nm, primary screen (AID 1149); conditions: COS7 hTOR1A-WT lysate, 635 nm fluorescence, higher = more signal
Chain of Torsin-1A (Homo sapiens) (O14656 whole entry, looked up): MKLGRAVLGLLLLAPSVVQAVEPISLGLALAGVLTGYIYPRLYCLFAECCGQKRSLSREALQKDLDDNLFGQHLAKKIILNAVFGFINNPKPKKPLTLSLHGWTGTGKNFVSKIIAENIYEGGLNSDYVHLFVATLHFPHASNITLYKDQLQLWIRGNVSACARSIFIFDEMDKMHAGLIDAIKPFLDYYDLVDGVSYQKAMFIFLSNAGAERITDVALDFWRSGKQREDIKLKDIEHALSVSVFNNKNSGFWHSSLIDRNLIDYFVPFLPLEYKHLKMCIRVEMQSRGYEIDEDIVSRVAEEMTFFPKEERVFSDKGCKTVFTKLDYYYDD

[9] = target: Torsin-1A (Homo sapiens) (UniProt O14656); experiment: torsin A mutant lysate binding on microarrays – cell lysate, small-molecule microarray, COS7 lysate, 635/667 nm fluorescence, primary screen (AID 1150); conditions: COS7 hTOR1A mutant lysate, 635 nm fluorescence, higher = more signal;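 also: score pools 667 nm emission and signal to noise measuring lysate protein binding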
[10] = system: Sonic hedgehog protein (Shh); experiment: Sonic hedgehog microarray binding compounds – biochemical, small-molecule microarray, 635/667 nm fluorescence, primary screen (AID 1151); conditions: 635 nm fluorescence, higher = more signal;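 also: Shh protein binding to compounds spotted on small-molecule microarray slides; score combines spot fluorescence intensity with signal-to-noise across triplicate slides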
[11] = optical density shifts of acrAB sulA E. coli – strain DRC41, OD650, 48 h, E. coli filamentation inducer project, primary screen (AID 1152); conditions: higher = more signal, called active from +8 up or from −8 down;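 also: E. coli MC1000 strain DRC41 lacking acrAB efflux pump and sulA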
[12] = probe aLefty1 binding on compound microarray – biochemical, small-molecule microarray, 635/667 nm fluorescence, primary screen (AID 1153); conditions: higher = more signal;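 also: score merges spot fluorescence with signal-to-noise ratio from the scanned slide images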
[13] = plasmodial surface anion channel blockers, osmotic lysis – cell-based, P. falciparum Indochina, OD700, 1 h, primary screen (AID 1154); conditions: P. falciparum Indochina infected RBC osmotic lysis, higher = more signal, called active from +8 up or from −8 down
[14] = plasmodial surface anion channel blockers, osmotic lysis – cell-based, P. falciparum Indochina, OD700, 2 h, primary screen (AID 1155);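 also: lysis reports solute entry through the parasite surface anion channel PSAC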; conditions: P. falciparum Indochina infected erythrocytes, higher = more signal, called active from +8 up or from −8 down
[15] = changes in parasitized red cell lysis, either direction – P. falciparum Indochina, OD700, 3 h, PSAC antagonist project, primary screen (AID 1156); conditions: P. falciparum-infected erythrocytes, osmotic lysis, higher = more signal, called active from +8 up or from −8 down
[16] = plasmodial surface anion channel blockers, osmotic lysis – cell-based, P. falciparum Indochina, OD700, 18 h, primary screen (AID 1157); conditions: P. falciparum Indochina infected erythrocytes, osmotic lysis OD700, 18 h; higher = more signal, called active from +8 up or from −8 down
[17] = S6 kinase pathway phospho-S6 level changes – cell-based, A549, cytoblot, luminescence, serum-stimulated, primary screen (AID 1158); conditions: 5 h, higher = more signal;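 also: serum-stimulated A549 lung adenocarcinoma cells; signal is phosphorylated S6 detected by cytoblot immunostaining with HRP secondary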
[18] = target: NADPH oxidase 2 (Homo sapiens) (UniProt P04839); experiment: compounds shifting NOX2 Amplex Red fluorescence – cell-based, HEK293-NOX2, PMA-stimulated, NOX inhibitor project, primary screen (AID 1159); conditions: 45 min, higher = more signal, called active from +8 up or from −8 down; also: test concentration not given here
Chain of NADPH oxidase 2 (Homo sapiens) (P04839 whole entry, looked up): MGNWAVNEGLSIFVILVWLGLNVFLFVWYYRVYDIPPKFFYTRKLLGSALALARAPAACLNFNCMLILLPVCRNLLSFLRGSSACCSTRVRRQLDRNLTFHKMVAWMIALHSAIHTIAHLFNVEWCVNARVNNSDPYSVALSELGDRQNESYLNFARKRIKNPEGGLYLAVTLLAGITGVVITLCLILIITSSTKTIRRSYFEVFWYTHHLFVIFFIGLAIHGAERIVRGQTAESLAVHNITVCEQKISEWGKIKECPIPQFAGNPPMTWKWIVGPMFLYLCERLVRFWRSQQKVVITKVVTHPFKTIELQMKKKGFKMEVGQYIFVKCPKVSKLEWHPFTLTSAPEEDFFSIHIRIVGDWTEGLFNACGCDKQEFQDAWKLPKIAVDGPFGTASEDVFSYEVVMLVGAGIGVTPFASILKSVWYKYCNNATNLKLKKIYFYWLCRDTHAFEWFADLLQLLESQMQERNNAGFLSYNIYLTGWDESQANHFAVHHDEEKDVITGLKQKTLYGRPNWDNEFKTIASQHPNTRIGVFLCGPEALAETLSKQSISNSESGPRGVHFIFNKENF

[19] = target: NADPH oxidase 4 (Homo sapiens) (UniProt Q9NPH5); experiment: compounds shifting NOX4 Amplex Red fluorescence – cell-based, HEK293-NOX4, tetracycline-induced, NOX inhibitor project, primary screen (AID 1160); conditions: HEK293-NOX4, Amplex Red H2O2 fluorescence, 45 min; higher = more signal, called active from +8 up or from −8 down
Chain of NADPH oxidase 4 (Homo sapiens) (Q9NPH5 whole entry, looked up): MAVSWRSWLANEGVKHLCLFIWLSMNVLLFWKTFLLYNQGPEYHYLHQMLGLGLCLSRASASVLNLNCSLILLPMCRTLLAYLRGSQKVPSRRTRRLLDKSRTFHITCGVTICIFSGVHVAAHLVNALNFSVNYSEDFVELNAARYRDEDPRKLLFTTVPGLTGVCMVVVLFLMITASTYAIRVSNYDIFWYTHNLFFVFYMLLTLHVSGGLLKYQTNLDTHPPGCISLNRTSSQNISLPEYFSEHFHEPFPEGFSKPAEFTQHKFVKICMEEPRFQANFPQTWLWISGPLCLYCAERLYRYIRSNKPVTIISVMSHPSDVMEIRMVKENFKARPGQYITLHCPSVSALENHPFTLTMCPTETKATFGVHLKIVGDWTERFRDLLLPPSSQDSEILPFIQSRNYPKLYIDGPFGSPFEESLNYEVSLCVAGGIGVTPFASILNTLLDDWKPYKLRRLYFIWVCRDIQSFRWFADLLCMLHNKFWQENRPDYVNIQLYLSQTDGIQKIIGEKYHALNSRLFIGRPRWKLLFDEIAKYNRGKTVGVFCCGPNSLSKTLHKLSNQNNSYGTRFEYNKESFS

[20] = target: NADPH oxidase 5 (Homo sapiens) (UniProt Q96PH1); experiment: compounds shifting NOX5 Amplex Red fluorescence – cell-based, HEK293-NOX5, NOX inhibitor project, primary screen (AID 1161); conditions: HEK293-NOX5, ionomycin, 45 min, higher = more signal
Chain of NADPH oxidase 5 (Homo sapiens) (Q96PH1 whole entry, looked up): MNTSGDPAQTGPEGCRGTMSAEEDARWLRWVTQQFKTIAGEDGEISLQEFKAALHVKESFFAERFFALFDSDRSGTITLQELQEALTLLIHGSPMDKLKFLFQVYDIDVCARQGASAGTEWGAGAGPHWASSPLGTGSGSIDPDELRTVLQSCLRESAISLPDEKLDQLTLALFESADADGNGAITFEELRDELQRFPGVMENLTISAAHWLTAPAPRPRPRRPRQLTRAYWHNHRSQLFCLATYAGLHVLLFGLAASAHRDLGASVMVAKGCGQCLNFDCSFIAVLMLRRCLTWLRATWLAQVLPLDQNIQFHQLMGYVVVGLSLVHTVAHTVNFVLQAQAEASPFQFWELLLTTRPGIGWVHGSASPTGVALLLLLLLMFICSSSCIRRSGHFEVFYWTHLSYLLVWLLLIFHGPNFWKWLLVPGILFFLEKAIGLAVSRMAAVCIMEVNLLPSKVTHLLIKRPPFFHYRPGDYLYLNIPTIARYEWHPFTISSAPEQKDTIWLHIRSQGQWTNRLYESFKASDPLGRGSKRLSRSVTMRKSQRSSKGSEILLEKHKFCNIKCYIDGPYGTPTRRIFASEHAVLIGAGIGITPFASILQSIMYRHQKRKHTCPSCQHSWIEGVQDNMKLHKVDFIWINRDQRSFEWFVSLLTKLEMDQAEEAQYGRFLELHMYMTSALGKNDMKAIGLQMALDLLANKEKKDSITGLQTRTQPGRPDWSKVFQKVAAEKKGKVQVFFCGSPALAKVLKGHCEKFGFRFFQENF

SMILES	composite z-score [1]	z-score [2]	z-score [3]	z-score [4]	z-score [5]	composite z-score [6]	composite z-score [7]	composite z-score [8]	composite z-score [9]	composite z-score [10]	z-score [11]	composite z-score [12]	z-score [13]	z-score [14]	z-score [15]	z-score [16]	z-score [17]	z-score [18]	z-score [19]	z-score [20]
Cc1ccc(S[C@]2(C(=O)NCc3ccccc3)CC(=O)N(C3Cc4ccccc4C3)[C@@H]2c2ccc(CO)cc2I)cc1	-0.265	-2.56 (inactive)	-0.394 (inactive)	-0.179 (inactive)	-0.17 (inactive)	-0.299	-0.157	-0.265	-1.03	-0.0358	3.36 (inactive)	0.0049	3.94 (inactive)	-0.533 (inactive)	-0.406 (inactive)	-0.63 (inactive)	1.58	0.542 (inactive)	-0.966 (inactive)	1.42
Cc1ccc(F)cc1S(=O)(=O)N[C@@H]1CCN(C(=O)c2ccc(OC(C)C)cc2)C1	0.336	-0.798 (inactive)	0.595 (inactive)	2.66 (inactive)	-0.906 (inactive)	0.224	0.143	0.0677	0.196	0.975	0.295 (inactive)	-0.0973	2.54 (inactive)	1.02 (inactive)	0.79 (inactive)	0.427 (inactive)	-0.102	-0.471 (inactive)	-0.0285 (inactive)	-0.257
COCCCNC(=O)[C@@H]1c2ccccc2C(=O)N(c2ccc(C)cn2)[C@H]1c1ccc(CO)cc1	-1.53	-0.17 (inactive)	-0.894 (inactive)	-0.374 (inactive)	-0.563 (inactive)	-1.6	-0.159	-2.83	-2.65	-1.2	-0.889 (inactive)	-0.0984	1.21 (inactive)	-0.205 (inactive)	1.74 (inactive)	0.205 (inactive)	-0.112	0.837 (inactive)	-0.797 (inactive)	-0.00783
Cc1cc(C)c(C(O)C2C=CC3C(=O)N(c4ccccc4)C(=O)C3N2Nc2ccccc2)c(C)c1 (stereo not given)	0.345	0.326 (inactive)	-1.38 (inactive)	-0.329 (inactive)	0.501 (inactive)	1.55	0.117	0.133	0.329	0.234	-0.687 (inactive)	0.157	1.72 (inactive)	1.23 (inactive)	0.244 (inactive)	1.44 (inactive)	-0.824	-1.56 (inactive)	-3.06 (inactive)	-3.17
C=CCNC(=O)[C@@H]1[C@H]2C(=O)O[C@H](c3ccccc3)[C@H](c3ccccc3)N2[C@H](c2ccc(O)cc2)[C@@]12C(=O)Nc1ccc(C#CCCO)cc12	0.177	-2.21 (inactive)	-0.661 (inactive)	0.0384 (inactive)	-0.612 (inactive)	-0.955	-0.153	-1.05	-0.106	-0.736	1.79 (inactive)	-0.495	2.1 (inactive)	-0.785 (inactive)	-0.534 (inactive)	-1.86 (inactive)	0.727	0.422 (inactive)	-0.449 (inactive)	0.425
CCCN1C(=O)[C@@H]2Cc3c([nH]c4ccccc34)[C@@H](c3cccc(O)c3)N2C1=O	-0.0436	0.792 (inactive)	-0.23 (inactive)	-0.374 (inactive)	-0.0707 (inactive)	-0.294	-0.024	0.288	0.193	0.216	-0.524 (inactive)	0.0742	-0.578 (inactive)	-0.108 (inactive)	-0.539 (inactive)	-0.114 (inactive)	0.257	-0.904 (inactive)	-1.02 (inactive)	-0.413
CN(C)CCCCNC(=O)[C@H]1C[C@H]2C(=O)N[C@@H](CCCC[N+](C)(C)C)C(=O)N2[C@H]1c1cccc(OCCO)c1	0.446	-0.255 (inactive)	-1.16 (inactive)	-0.659 (inactive)	-0.197 (inactive)	0.773	0.0228	1.04	1.01	2.01	0.125 (inactive)	0.145	3.16 (inactive)	0.77 (inactive)	0.675 (inactive)	0.178 (inactive)	-0.294	2.19 (inactive)	1.58 (inactive)	1.26
CN(C)CCCC[C@@H]1NC(=O)[C@H]2C[C@@H](C(=O)NCCCCCCNC(=O)CS)[C@@H](c3ccc(O)cc3)N2C1=O	-0.261	-0.898 (inactive)	-0.113 (inactive)	-1.21 (inactive)	-0.887 (inactive)	-1.05	-0.224	1.13	0.753	1.92	0.446 (inactive)	0.0048	2.46 (inactive)	0.374 (inactive)	1.84 (inactive)	0.178 (inactive)	0.469	1.35 (inactive)	1.78 (inactive)	1.52
CCC[C@@H]1C[C@@]1(CCC)[C@@H](NC(=O)c1cccs1)c1ccc(Cl)cc1	-0.551	-2.21 (inactive)	0.803 (inactive)	1.15 (inactive)	-0.127 (inactive)	-0.7	-0.211	-0.312	-0.412	-0.949	-0.26 (inactive)	0.0319	-0.119 (inactive)	-0.639 (inactive)	0.307 (inactive)	0.0519 (inactive)	-0.392	-1.47 (inactive)	-0.556 (inactive)	0.684
